# Measurements from ChEMBL document CHEMBL3988442, “University of Dundee, Small-Polar-MMV Screening Library” (2021).
# Hit rate of the full screen: of about 48,000 compounds, about 13,000 (27%) showed an effect of 50% or more. The list shows a part of the results.
# System: Wolbachia pipientis
# Experiment: Anti-Wolbachia Cell-Based Screen
# Type: functional
# Design: scale not given: in the data most compounds retested in dose-response had high values
# Conditions: 5 µM
row,Compound,Percent Effect
1,COc1nccnc1N1CCN(Cc2ccc3c(c2)OCO3)C(=O)C1,-4.11%
2,Cc1cn2c(n1)CCC(NC(=O)c1c[nH]c(C)n1)C2 (stereo not given),3.74%
3,CCc1cccc(OC2CN(C(=O)[C@@H](N)[C@@H](C)O)C2)c1,-4.168%
4,COc1ccccc1OCC(=O)N1C[C@@H]2CN(C)CCO[C@@H]2C1.O=C(O)C(F)(F)F,-10.13%
5,Cl.Nc1nc(C(=O)NCC2CCC3(CCNCC3)CO2)cs1 (stereo not given),-0.4275%
6,CCn1cc(CN2CCN(Cc3cccc(OC)c3)C(=O)C2)cc1C#N,-7.886%
7,CCC(CC)C(CNC(=O)Nc1cnn(CCOC)c1)N(C)C (stereo not given),-1.824%
8,O=C(NCc1cccs1)NCC(O)(c1cccs1)C1CC1 (stereo not given),4.96%
9,O=c1nc(SCc2ccncc2)c2c(n1CCO)CCCC2,-12.21%
10,Cc1nnc(N2C[C@H](OCc3ccncc3)[C@H]3OCCC[C@H]32)s1.O=C(O)C(F)(F)F.O=C(O)C(F)(F)F,-4.606%
11,Brc1ccc(CN2CCC(NCc3ncc[nH]3)CC2)cc1,0.1556%
12,CN(Cc1ccco1)C[C@H]1OC[C@@H]2CCN(Cc3cccnc3)C[C@@H]21.O=C(O)C(F)(F)F.O=C(O)C(F)(F)F.O=C(O)C(F)(F)F,7.341%
13,COc1ccc(C2CCCN2c2nnc(C)s2)c(OC)c1 (stereo not given),6.611%
14,O=S(=O)(CCO)Cc1ccc(OC(F)F)cc1,-13.52%
15,CSCC(=O)Nc1ncc(I)cc1C,-3.012%
16,COc1cccc2c1OCCCN(Cc1ccc(C(N)=O)c(=O)[nH]1)C2,-4.223%
17,CNC(=O)CCN1CCCCCC1c1ccc(C)o1 (stereo not given),-114%
18,Cn1ncc2c(=O)[nH]c(CN3CCCc4cc(F)ccc43)nc21,-1.731%
19,O=C(O)C(F)(F)F.O=C([C@H]1CCCO1)N1CCN(CCn2cccn2)c2ncccc2C1,108.8%
20,C[C@@H]1CN(C(=O)CCN2CCOCC2)CC[C@]1(C)O,-11.44%
21,CNc1nc(CNC(=O)Nc2ccc(OC(C)C)cc2C)cs1,3.504%
22,COc1nn(C)cc1C(=O)NCC(=O)Nc1cccnc1,5.398%
23,NC(=O)C1Cn2ccnc2C2(CCN(C(=O)c3ccncc3)CC2)O1 (stereo not given),116.6%
24,Cn1c(CN2CCN(c3cccnc3)CC2)cc2ccccc21,39.54%
25,Cc1ccccc1CCNC(=O)C1CC(=O)N(CC(F)(F)F)C1 (stereo not given),1.737%

row,Compound,Percent Effect
1,CC(CCNC(=O)NCCc1ccncc1)c1ccccc1 (stereo not given),4.177%
2,C=C(C)CNC(=O)C1CCCN(C2CCN(C(C)C)CC2)C1 (stereo not given),-1.601%
3,COc1cncc(N2CCN(Cc3ccco3)CC2)n1,-6.733%
4,CCCn1cnnc1-c1nc2c([nH]1)CC(c1ccc(Cl)cc1)CNC2=O (stereo not given),14.47%
5,Cc1noc(C)c1CN1CCc2ncnc(-c3cccnc3)c2CC1.O=C(O)C(F)(F)F.O=C(O)C(F)(F)F,104.6%
6,CC(=O)N(C)Cc1ccccc1NCc1c(C)noc1C,25.91%
7,CC(C)c1noc(C(C)N2CCN(c3ccc(C#N)cn3)CC2)n1 (stereo not given),186.4%
8,CCCC(NC(=O)c1cnccn1)c1nnc2ccccn12 (stereo not given),41.87%
9,Cc1ccc(C(=O)N2C[C@@H]3CN(S(C)(=O)=O)CCO[C@@H]3C2)o1,-11.28%
10,CC(C)C(C)(O)CNc1cccc(F)c1C#N (stereo not given),29.17%
11,CC(C)CN1C[C@H](COCc2ccccc2)Oc2ncccc2C1=O,89.35%
12,CCN1CCN(S(=O)(=O)N2CCCC2)[C@H]2CS(=O)(=O)C[C@H]21,-2.731%
13,CNC(=O)c1cc2c(nc1N(C)C)CCN(c1ncc(C)cn1)CC2.O=C(O)C(F)(F)F,101.6%
14,O=S(=O)(NCC1CCN(c2cnccn2)CC1)c1c(F)cccc1F,-13.03%
15,COc1ccccc1C(=O)N1CC(=O)N(C2CCCCC2)CC(O)C1 (stereo not given),104.3%
16,O=C(c1cc(C2CC2)[nH]n1)N1CCN(Cc2ccccc2)CC1,113.8%
17,Cc1cc(CN(Cc2ccccc2)C(C)CN2CCOCC2)no1 (stereo not given),-1.705%
18,CN(Cc1ccsc1)C(=O)c1n[nH]c(N)c1-c1ccccc1,96.05%
19,CCS(=O)(=O)N1Cc2ncn(CC3CC3)c2C(COC)C1 (stereo not given),96.93%
20,Cc1c(C2CCCN(C(=O)OC(C)(C)C)C2)n2c(nc1=O)CCC2 (stereo not given),101.7%
21,O=S(=O)(CCCn1cncn1)Cc1ccc(F)cc1Cl,8.322%
22,Cc1nnc2ccc(N3CCN(Cc4nccn4C)CC3)nn12,-5.258%
23,Cc1nn(C)c(C)c1OCC(=O)N1CCCC1,-17.38%
24,CNc1cncc(C2CCCN2C(=O)CCn2ccnc2C(C)C)n1 (stereo not given),103%
25,CC(C)Cc1nnc(NCc2ccsc2)o1,-5.765%
